Test results taken from PubChem BioAssay (NCI).
About 83,000 compounds went through this panel and 20% of them were active in at least one assay; those are over-represented in the sample as a whole.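 Testing used 96-well plates and a 48-hour single-concentration exposure. Example: -40 means 40% of the starting cells died.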 Unmarked numbers belong to inactive results. Activity calls are given as the source filed them. Rule for the calls: active = growth percent below 10; inactive = the rest.

Legend:
Assay in all cases: NCI-60 one-dose screen, 48 h (100 = growth as untreated, 0 = no growth, -100 = all killed)
Conditions in all cases: 10 µM
HCT-15 colon = tested on: HCT-15 colon
HT29 colon = tested on: HT29 colon
SNB-75 CNS = tested on: SNB-75 CNS
U251 CNS = tested on: U251 CNS
PC-3 prostate = tested on: PC-3 prostate
SK-MEL-5 melanoma = tested on: SK-MEL-5 melanoma
UACC-62 melanoma = tested on: UACC-62 melanoma
LOX IMVI melanoma = tested on: LOX IMVI melanoma
SK-MEL-28 melanoma = tested on: SK-MEL-28 melanoma
SK-MEL-2 melanoma = tested on: SK-MEL-2 melanoma
EKVX NSCLC = tested on: EKVX NSCLC
SN12C renal = tested on: SN12C renal
UO-31 renal = tested on: UO-31 renal
TK-10 renal = tested on: TK-10 renal
ACHN renal = tested on: ACHN renal
CAKI-1 renal = tested on: CAKI-1 renal
A498 renal = tested on: A498 renal
CCRF-CEM leukemia = tested on: CCRF-CEM leukemia
MOLT-4 leukemia = tested on: MOLT-4 leukemia
SNB-19 CNS = tested on: SNB-19 CNS

SMILES	growth (HCT-15 colon)	growth (HT29 colon)	growth (SNB-75 CNS) [%]	growth (U251 CNS)	growth (PC-3 prostate)	growth (SK-MEL-5 melanoma)	growth (UACC-62 melanoma)	growth (LOX IMVI melanoma)	growth (SK-MEL-28 melanoma)	growth (SK-MEL-2 melanoma)	growth (EKVX NSCLC) [%]	growth (SN12C renal)	growth (UO-31 renal)	growth (TK-10 renal) [%]	growth (ACHN renal)	growth (CAKI-1 renal) [%]	growth (A498 renal)	growth (CCRF-CEM leukemia)	growth (MOLT-4 leukemia)	growth (SNB-19 CNS)
COc1ccc(-c2nc(-c3ccccc3)c(-c3ccccc3)n2-c2ccc(S(=O)(=O)Nc3ncccn3)cc2)cc1OC	53.6%	96.2%	88.5	71.8%	63.7%	65.7%	83.6%	65.2%	92.3%	108%	63.6	76.3%	51.7%	91.8	82.6%	76.5	55%	69%	70.5%	–
Cc1ccc(C(C)C)cc1NC(=O)c1ccccc1O	35%	103%	–	41%	33.4%	-45.5% (active)	9.83% (active)	40.1%	31.1%	25.4%	49.7	37.8%	16.6%	69.4	44.7%	32.3	67.8%	24.5%	–	37.2%
N#Cc1ccc(-c2nn(-c3ccc(C(=O)O)cc3)cc2CNc2ccc(Oc3ccccc3)cc2)cc1	49.7%	34.4%	101	33.9%	29.5%	70%	21.9%	24.1%	21.3%	55.6%	75	34.1%	66.5%	77.1	47.3%	59.7	73%	19.3%	19.9%	–
O=c1nc(-c2ccccc2)cc(-c2cc3ccccc3nc2Cl)[nH]1	-64.1% (active)	-42.5% (active)	–	-72.7% (active)	31.8%	62.2%	35.1%	-87.7% (active)	71.5%	82.8%	61.6	20.7%	–	–	39.1%	56.6	104%	-29.3% (active)	-18.7% (active)	13%
NC(=Nc1ccc(OCCCCCCCCn2ccnn2)cc1)c1ccccc1	15.8%	–	61.2	12.2%	35.8%	–	41.8%	26.6%	49.2%	14.8%	42.7	32.3%	40.7%	70.9	34.4%	37.9	98.1%	15.6%	–	41.7%
CC1(c2ccccc2)NC(=O)N(CC(=O)Nc2ccc(C(=O)/C=C/c3ccc(Br)cc3)cc2)C1=O (configuration not stated)	19%	3.41% (active)	–	15.1%	20.1%	27.5%	27.2%	-49.1% (active)	48.9%	52.3%	55	51.2%	34.3%	76.7	35%	39.5	71.1%	32%	13.9%	56.7%
O=C(/C=C/Nc1ccc(F)cc1F)c1ccc2c(c1)Nc1ccccc1S2	33.1%	70.8%	–	73%	74.8%	76.1%	48.8%	65.9%	79.2%	–	74.2	82%	80.3%	100	78.6%	83.9	108%	–	66.7%	63.9%
CCOP(=O)(OCC)O[C@H]1CCC(=O)[C@@H]2[C@H]1[C@H]1C[C@@H]3[C@@]4(C)CCCC(C)(C(=O)OC)[C@@H]4CC[C@@]23C=C1C(C)C (some centres not stated)	49.8%	42.5%	–	42.1%	23.5%	18.1%	46.1%	62.4%	72.7%	71.3%	41.5	65.4%	53.5%	83.2	65.2%	63.2	91.1%	55.1%	30%	68.1%
CC1=N/C(=C\c2ccc(N(C)C)cc2)C(=O)N1CCc1ccc(S(N)(=O)=O)cc1	104%	105%	–	91.8%	96.7%	97.8%	93.7%	98.1%	117%	97.9%	–	–	87.9%	110	105%	88.3	102%	–	93.6%	95.2%
O=C(c1ccc([N+](=O)[O-])c([N+](=O)[O-])c1O)n1[nH]c(=O)c2ccccc2c1=O	39.1%	66.7%	–	61.1%	74.1%	77.8%	60.3%	56.6%	92.7%	76.1%	66.4	70.2%	–	120	76.6%	82.4	133%	30.5%	36.3%	72.9%
Cc1noc2c(Cc3ccc([N+](=O)[O-])cc3)nn(CC(=O)N/N=C/c3ccc(Br)cc3)c(=O)c12	94.8%	86.1%	–	70.4%	78.1%	92%	80.1%	–	96.4%	116%	90.2	–	57.7%	112	43.6%	84	121%	103%	103%	69.6%
O=C(CNc1nc(-c2ccccc2)cs1)Nc1cccc(Cl)c1	5.51% (active)	32.1%	–	26.9%	18.9%	35.5%	19.8%	7.96% (active)	42.8%	38.2%	–	41.4%	9.97% (active)	52.5	28.3%	28.4	–	26.3%	7.42% (active)	51%
Cc1ccc(C(=O)NCCCNc2nc(Nc3ccc(N4CCN(C)CC4)cc3)nc3ccsc23)cc1	2.1% (active)	8.64% (active)	–	18.5%	37.9%	-15.2% (active)	24.1%	-22.6% (active)	-70.3% (active)	81.8%	71.2	72.6%	56.7%	87.2	30.5%	54	137%	4.37% (active)	–	71.6%
CCCSc1nc(NC2CC2)c(C#N)c(-c2ccc(OC)cc2)n1	95.4%	90.1%	–	87.4%	95.3%	98.2%	83.7%	93.9%	118%	118%	101	91.9%	93.6%	106	85.2%	86.9	100%	97.1%	100%	70.3%
COc1cc(/C=C/C(=O)c2cc(OC)c(OC)c(OC)c2)ccc1Oc1nc(Nc2ccc(F)cc2)nc(N(C)C)n1	-40.3% (active)	-50.9% (active)	–	-72.9% (active)	-20% (active)	-76.2% (active)	-80.7% (active)	–	-72.1% (active)	-49.4% (active)	20.6	-89.3% (active)	-100% (active)	28.6	-82.3% (active)	11.5	-1.01% (active)	3.77% (active)	4.87% (active)	-46.7% (active)
O=C(CSc1nnc(-c2c[nH]c3ccccc23)n1-c1ccccc1)c1ccc(Cl)cc1	73.3%	42.6%	–	30.1%	60.4%	78.2%	52.8%	15.9%	68.3%	33.7%	25.6	64.6%	54.8%	84	57.5%	64.5	57.3%	92.7%	104%	40%
